Assay results as given in PubChem BioAssay (NCATS).
Records with an inconclusive call do not appear. Entries that show only a call come without a potency. Calls of active or inactive are those of the source. The call rests on the fitted dose curve; in most records, active means well fitted cell-killing curve with a large enough effect; inconclusive means small, poorly fitted or top-dose-only effect, or effect the other way; inactive means no such curve, though single readings can be large or run the other way.

Experiment: Quantitative High-Throughput drug screen in 47 multiple myeloma cell lines against the NCATS MIPE library collection: PCM6_Riken cell viability assay (AID 1919870)
Conditions: CellTiter-Glo ATP, 48 h; series mostly up to 45.8 µM
Outline: (§1)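 Inhibition of viability over 48 h was scored by ATP content (CellTiter-Glo) in 500-cell wells. Zero and full viability were defined by media-only and DMSO-only wells.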
Further: nearly all actives have a fitted effect of over 30% in size.
Potency means the concentration at half of the fitted maximal effect.

**Q.** For `Oc1cccc(-c2nc(N3CCOCC3)c3oc4ncccc4c3n2)c1`, which Potency is on record?
**A.** 0.54 µM (active)

**Q.** Which Potency does the source give for `CC(C)(C)OC(=O)CN(Cc1ccc(Cl)cc1)Cc1ccc([N+](=O)[O-])s1` here?
**A.** inactive

**Q.** Which Potency does the source give for `Cc1cc(-c2ccc(CC(=O)Nc3ccc(-c4cccnc4)cc3)cc2)ccn1` here?
**A.** 11.8 µM (active)

**Q.** For `OC[C@H](Cc1ccccc1)Nc1nc(Oc2ccc3c(c2)CCC3)nc2c1ncn2Cc1ccc(-c2ccccc2)cc1`, which Potency is on record?
**A.** inactive

**Q.** Which Potency does the source give for `Cc1n[nH]c(C)c1Cc1sc2c(c1C(=O)N1C[C@H](O)CO1)c(=O)n(C)c(=O)n2CC(C)C` here?
**A.** inactive

**Q.** With `Clc1ccc(Nc2nnc(Cc3ccncc3)c3ccccc23)cc1` as the compound, how does the Potency read?
**A.** 14.8 µM (active)

**Q.** With `COc1cc(Oc2ccnc3cc(OC)c(OC)cc23)ccc1NC(=O)NC(C)c1nccs1` (configuration not stated) as the compound, how does the Potency read?
**A.** 13.2 µM (active)

**Q.** For `COc1ccc2nc(S(=O)Cc3ncc(C)c(OC)c3C)[nH]c2c1` (configuration not stated), which Potency is on record?
**A.** 20.9 µM (active)

**Q.** For `C[C@@H]1CN(Cc2ccc(F)cc2)[C@@H](C)CN1C(=O)c1cc2c(C(=O)C(=O)N(C)C)cn(C)c2cc1Cl`, which Potency is on record?
**A.** 18.7 µM (active)

**Q.** Which Potency does the source give for `c1ccc(-c2nn3c(c2-c2ccnc4cc(OCCN5CCOCC5)ccc24)CCC3)nc1` here?
**A.** 1.48 µM (active)

**Q.** With `CCn1c(-c2nonc2N)nc2c(C#CC(C)(C)O)ncc(OC[C@H]3CCCNC3)c21` as the compound, how does the Potency read?
**A.** 14.8 µM (active)

**Q.** With `CC(C[N+](C)(C)C)OC(N)=O` (configuration not stated) as the compound, how does the Potency read?
**A.** inactive

**Q.** With `CC1(C)CNc2cc(NC(=O)c3cccnc3NCc3ccncc3)ccc21` as the compound, how does the Potency read?
**A.** 1.32 µM (active)

Experiment: Quantitative High-Throughput drug screen in 47 multiple myeloma cell lines against the NCATS MIPE library collection: RPMI8226_ATCC cell viability assay (AID 1919871)
Conditions: RPMI8226 myeloma viability, CellTiter-Glo ATP luminescence, 48 h; series mostly up to 45.8 µM
Outline: as §1

**Q.** For `Cc1cc(-c2ccc(CC(=O)Nc3ccc(-c4cccnc4)cc3)cc2)ccn1`, which Potency is on record?
**A.** 5.9 µM (active)

**Q.** For `CCc1cc(Nc2nccc(-c3c(-c4ccc(OC)c(C(=O)Nc5c(F)cccc5F)c4)nc4ccccn34)n2)c(OC)cc1N1CCC(N2CCN(S(C)(=O)=O)CC2)CC1`, which Potency is on record?
**A.** 20.9 µM (active)

**Q.** For `O=c1n(CCCN2CCN(c3cccc(Cl)c3)CC2)nc2ccccn12`, which Potency is on record?
**A.** inactive

**Q.** For `CNCc1ccc(-c2[nH]c3cc(F)cc4c3c2CCNC4=O)cc1`, which Potency is on record?
**A.** inactive

**Q.** With `OC[C@H](Cc1ccccc1)Nc1nc(Oc2ccc3c(c2)CCC3)nc2c1ncn2Cc1ccc(-c2ccccc2)cc1` as the compound, how does the Potency read?
**A.** inactive

**Q.** With `CCOc1cc(C(=O)Nc2ccc(Cl)c(-c3nc4ccccc4[nH]3)c2)cc(OCC)c1OCC` as the compound, how does the Potency read?
**A.** 18.7 µM (active)

**Q.** Which Potency does the source give for `COc1cc(Oc2ccnc3cc(OC)c(OC)cc23)ccc1NC(=O)NC(C)c1nccs1` (configuration not stated) here?
**A.** 16.6 µM (active)

**Q.** With `COc1ccc2nc(S(=O)Cc3ncc(C)c(OC)c3C)[nH]c2c1` (configuration not stated) as the compound, how does the Potency read?
**A.** inactive

**Q.** With `Cc1cnc(NC(=O)C2=C(O)c3ccccc3S(=O)(=O)N2C)s1` as the compound, how does the Potency read?
**A.** inactive

**Q.** For `Cc1ccccc1C(OCCN(C)C)c1ccccc1` (configuration not stated), which Potency is on record?
**A.** inactive

**Q.** Which Potency does the source give for `COc1cc(F)c(F)c(Nc2ccc(I)cc2F)c1NS(=O)(=O)C1(C[C@H](O)CO)CC1` here?
**A.** 10.5 µM (active)

**Q.** For `c1ccc(-c2nn3c(c2-c2ccnc4cc(OCCN5CCOCC5)ccc24)CCC3)nc1`, which Potency is on record?
**A.** 20.9 µM (active)

**Q.** Which Potency does the source give for `Cc1cccc(-c2nn(C(=S)Nc3ccccc3)cc2-c2ccnc3ccccc23)n1` here?
**A.** inactive

**Q.** With `CNC(=O)c1ccc(N2C(=S)N(c3ccc(C#N)c(C(F)(F)F)c3)C(=O)C2(C)C)cc1F` as the compound, how does the Potency read?
**A.** inactive

**Q.** Which Potency does the source give for `CCOC(=O)N[C@@H]1CC[C@@H]2[C@@H](C1)C[C@H]1C(=O)O[C@H](C)[C@H]1[C@@H]2C=Cc1ccc(-c2cccc(F)c2)cn1` here?
**A.** 18.7 µM (active)

**Q.** With `CC(C[N+](C)(C)C)OC(N)=O` (configuration not stated) as the compound, how does the Potency read?
**A.** inactive

**Q.** Which Potency does the source give for `CC1(C)CNc2cc(NC(=O)c3cccnc3NCc3ccncc3)ccc21` here?
**A.** 18.7 µM (active)

Experiment: Quantitative High-Throughput drug screen in 47 multiple myeloma cell lines against the NCATS MIPE library collection: OPM2_DSMZ cell viability assay (AID 1919872)
Conditions: OPM2 myeloma viability, CellTiter-Glo ATP luminescence, 48 h; series mostly up to 45.8 µM
Outline: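 Inhibition of cell viability is measured here. Each line was plated at 500 cells per well, treated with MIPE 4.0 drugs, kept 48 hours at 37C, then assayed for ATP content by CellTiter-Glo luminescence.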

**Q.** For `Oc1cccc(-c2nc(N3CCOCC3)c3oc4ncccc4c3n2)c1`, which Potency is on record?
**A.** 0.136 µM (active)

**Q.** For `C[C@]1(c2nc3c(C(N)=O)cccc3[nH]2)CCCN1`, which Potency is on record?
**A.** inactive

**Q.** For `Cc1cc(-c2ccc(CC(=O)Nc3ccc(-c4cccnc4)cc3)cc2)ccn1`, which Potency is on record?
**A.** inactive

**Q.** For `O=c1n(CCCN2CCN(c3cccc(Cl)c3)CC2)nc2ccccn12`, which Potency is on record?
**A.** inactive

**Q.** For `CNCc1ccc(-c2[nH]c3cc(F)cc4c3c2CCNC4=O)cc1`, which Potency is on record?
**A.** inactive

**Q.** For `OC[C@H](Cc1ccccc1)Nc1nc(Oc2ccc3c(c2)CCC3)nc2c1ncn2Cc1ccc(-c2ccccc2)cc1`, which Potency is on record?
**A.** inactive

**Q.** With `Cc1n[nH]c(C)c1Cc1sc2c(c1C(=O)N1C[C@H](O)CO1)c(=O)n(C)c(=O)n2CC(C)C` as the compound, how does the Potency read?
**A.** inactive

**Q.** For `Clc1ccc(Nc2nnc(Cc3ccncc3)c3ccccc23)cc1`, which Potency is on record?
**A.** inactive

**Q.** With `C1COC(NC(C2CC2)C2CC2)=N1` as the compound, how does the Potency read?
**A.** inactive

**Q.** Which Potency does the source give for `CC[C@@H](C)[C@H](NC(=O)[C@H](CC1CCCCC1)NC(=O)c1ccno1)C(=O)N1CCC2(CCc3ccccc32)CC1` here?
**A.** 11.8 µM (active)

**Q.** For `Cc1cnc(NC(=O)C2=C(O)c3ccccc3S(=O)(=O)N2C)s1`, which Potency is on record?
**A.** inactive

**Q.** For `C[C@@H]1CN(Cc2ccc(F)cc2)[C@@H](C)CN1C(=O)c1cc2c(C(=O)C(=O)N(C)C)cn(C)c2cc1Cl`, which Potency is on record?
**A.** inactive

**Q.** Which Potency does the source give for `Cc1ccccc1C(OCCN(C)C)c1ccccc1` (configuration not stated) here?
**A.** inactive

**Q.** For `COc1cc(F)c(F)c(Nc2ccc(I)cc2F)c1NS(=O)(=O)C1(C[C@H](O)CO)CC1`, which Potency is on record?
**A.** inactive

**Q.** For `Cn1cc(-c2ccc3nnc(C(F)(F)c4ccc5ncccc5c4)n3n2)cn1`, which Potency is on record?
**A.** inactive

**Q.** Which Potency does the source give for `Cc1cccc(-c2nn(C(=S)Nc3ccccc3)cc2-c2ccnc3ccccc23)n1` here?
**A.** inactive

**Q.** Which Potency does the source give for `CNC(=O)c1ccc(N2C(=S)N(c3ccc(C#N)c(C(F)(F)F)c3)C(=O)C2(C)C)cc1F` here?
**A.** inactive

**Q.** Which Potency does the source give for `Cc1cccc(-c2[nH]c(C(C)(C)C)nc2-c2ccc3nccnc3c2)n1` here?
**A.** inactive

**Q.** For `CCOC(=O)N[C@@H]1CC[C@@H]2[C@@H](C1)C[C@H]1C(=O)O[C@H](C)[C@H]1[C@@H]2C=Cc1ccc(-c2cccc(F)c2)cn1`, which Potency is on record?
**A.** inactive

**Q.** For `CC(C)(N)C(=O)N[C@H](COCc1ccccc1)C(=O)N1CCC2(CC1)CN(S(C)(=O)=O)c1ccccc12`, which Potency is on record?
**A.** inactive

**Q.** For `O=S(=O)(N=Cc1c(O)ccc2ccccc12)c1cccs1`, which Potency is on record?
**A.** inactive

**Q.** With `C#Cc1cccc(Nc2ncnc3cc(OCCOC)c(OCCOC)cc23)c1` as the compound, how does the Potency read?
**A.** inactive
